Source: PubChem (several laboratories)
Anthrax LF prot: inhibitors of Bacillus anthracis lethal factor protease; AID 588501; inhibition, % at 10 µM; multiplex microsphere protease cleavage assay, LF; 360,000 compounds, 0.12% hits; P15917
BoNT-F LC inh: blocks Botulinum neurotoxin F light chain protease | Multiplex microsphere protease cleavage assay, flow cytometry | inhibition, % at 10 µM | 360,000 compounds, 0.22% hits | AID 588497; in the data active means inhibition above about 35%, passing the limit was not always enough; inconclusive means no clear call, values can overlap the other calls
BoNT A protease: blocks Botulinum neurotoxin A light chain protease; inhibition, % at 10 µM; AID 588499; 360,000 compounds, 0.17% hits; multiplex microsphere protease substrate cleavage, flow cytometry
PriA SSB inh: blocks PriA binding to SSB C-terminal tail | AlphaScreen SSBct-PriA binding, biotinylated peptide | inhibition, % at 33 µM | 430,000 compounds, 0.6% hits; in the data active means inhibition mostly above about 37%, no sharp cut-off; inactive means mostly below about 20%
Bead autofluor: compound fluorescence in toxin protease inhibitor counterscreen; AID 624483; compound autofluorescence counterscreen, microsphere flow cytometry; active compounds read high; fluorescence intensity (test concentration not listed); 360,000 compounds, 3.1% hits; in the data active means fluorescence intensity above about 16000; inconclusive means no clear call, values can overlap the other calls
Hits are given with their value; - = inactive; ? = inconclusive; . = no result shown; ! = repeats disagree. Rows were chosen to be rich in hits. Some 3.1% of all compounds tested hit in one or more screens of this group. Unless noted, no stated cut-off is given here; in the data, active means inhibition above about 30%; inconclusive means no clear call, values can overlap the other calls; inactive means below that.

SMILES | Anthrax LF prot | BoNT-F LC inh | BoNT A protease | PriA SSB inh | Bead autofluor
CCc1ccc(NC(=O)N(C2CCCCC2)C(C)c2cccnc2)cc1 (stereo unspecified) | - | - | - | - | 20168
Cc1ccccc1C(O)c1ccncc1 (stereo unspecified) | - | - | - | - | 19164
CCCCOCCCn1c(NS(=O)(=O)c2ccc(Cl)cc2)c(S(=O)(=O)c2ccc(C)cc2)c2nc3ccccc3nc21 | . | . | . | 56 | .
Cc1ccc(N2C(=O)NC(=O)/C(=C/c3ccc(OC(=O)c4cccs4)cc3)C2=O)cc1 | - | - | ? | - | 24767
COc1ccc(N2CCN(C(=O)CSc3nnc4c(C)cc5c(C)cc(C)cc5n34)CC2)cc1 | - | - | - | - | -
CN(C(=O)COc1ccccc1)C1CCS(=O)(=O)C1 (stereo unspecified) | - | - | - | - | -
CC(C)n1c(=O)c2c(O)cc(=O)oc2c2ccccc21 | - | - | ? | - | 21712
CCC(=O)N(Cc1ccc(C)cc1)Cc1cc2cc3c(cc2[nH]c1=O)OCO3 | - | - | - | - | 23631
C/C=C(\C)CN1CCc2cc(OC)c(OC)cc2C1 | - | - | - | - | 24105
CC(C)(C)C(=O)N1CCc2ccc(NC(=O)c3ccco3)cc21 | . | . | . | - | .
Cc1cccc(OCCSc2nc3ccccc3n2C)c1C | . | . | . | - | .
O=C(Nc1ccc(F)cc1F)N1CCCCC1c1cccnc1 (stereo unspecified) | - | - | ? | - | 22683
O=C(c1ccc2c(c1)OCO2)N1CCO[C@H](c2cc(Cl)cc(Cl)c2)C1 | . | . | . | - | .
CCCCC(=O)NCCc1ccc(S(N)(=O)=O)cc1 | - | - | - | - | 16934
CCOC(=O)Nc1c(C)n(C)n(-c2ccccc2)c1=O | - | - | - | - | 19722
O=C(Nc1nc2ccccc2s1)c1cc(=O)[nH]cn1 | . | . | . | - | .
CCC(C)n1c(S(=O)(=O)O)nc2ccccc21 (stereo unspecified) | - | - | - | - | 22449
COc1ccc(-c2cc(C(=O)Nc3c(C)nn(Cc4ccccc4Cl)c3C)no2)cc1OC | - | - | ? | - | 22371
CC1CCN(C(=O)c2cc3nc(-c4ccccc4)cc(-c4ccccc4)n3n2)CC1 | - | - | - | - | 20793
Cc1ccccc1SCC(=O)NC1CCOC1=O (stereo unspecified) | - | - | - | - | 22927
CCCCCc1cc(=O)oc2c(C(CCN3CCCC(C)C3)c3ccc(N(C)C)cc3)c(OC)cc(OC)c12 (stereo unspecified) | - | - | - | 90 | -
O=C(C[C@H](NCCCN1CCOCC1)C(=O)O)Nc1ccc(F)cc1F | . | . | . | - | .
O=[N+]([O-])c1ccc(/C=C/C2=NN(c3ccccc3)C(c3ccco3)C2)cc1 (stereo unspecified) | 40 | 66 | 57 | - | 34435
CC(C)(C)c1ccc(-c2csc(NNC3=NCCCCC3)n2)cc1 | - | - | ? | - | 20221
CCCCn1c(NS(=O)(=O)c2ccc(C)cc2)c(S(=O)(=O)c2ccc(C)cc2)c2nc3ccccc3nc21 | . | . | . | 62 | .
SMILES | Anthrax LF prot | BoNT-F LC inh | BoNT A protease | PriA SSB inh | Bead autofluor
COCCCn1c(O)c(C=Nc2ccc(O)cc2)c(C)c(C#N)c1=O | . | . | . | - | .
COc1cc(/C=C2/SC(=S)N(CC(=O)Nc3nc4ccccc4s3)C2=O)cc(OC)c1OC | 42 | - | 40 | - | -
Nn1c(SCc2nc3ccccc3[nH]2)nnc1-c1cccnc1 | - | - | - | - | 22326
Nc1cc(N)nc(SCC(=O)N2CCCCC2)n1 | - | - | - | - | -
COCC(C)Nc1nc(Nc2ccc(F)cc2)c2n[nH]nc2n1 (stereo unspecified) | . | . | . | - | .
Cc1cc(=O)[nH]c2c1c(C)nn2C1CCCC1 | - | - | - | - | 18691
COc1ccc2c(c1)[nH]c1c(N3CCN(Cc4ccc5c(c4)OCO5)CC3)ncnc12 | - | - | - | - | 23865
C=C(C)COc1ccc2oc(C)c(C(=O)OCCOC)c2c1 | - | - | ? | - | 24480
CC(C)(C)C(=O)Nc1ccccc1C(=O)NCCCn1ccnc1 | - | - | - | 50.5 | -
N#CC1=C(N)Oc2n[nH]c(-c3ccccc3)c2C1c1cccnc1 (stereo unspecified) | - | - | - | - | -
Cc1cccc(-n2c(-c3csc(C)c3)n[nH]c2=S)c1 | - | - | ? | - | 16396
O=C(NCCN1CCOCC1)c1ccc2c(c1)N(Cc1ccccc1F)C(=O)CS2 | - | - | - | - | -
CCOC(=O)c1ccc(OCC(=O)c2ccc(O)cc2O)cc1 | - | - | - | - | -
COc1cccc(-c2nnc3sc(-c4ccccn4)nn23)c1 | - | - | - | - | -
CCCOC(=O)C1=C(C)NC2=C(C(=O)C(C(=O)OC)C(C)C2)C1c1ccc(N(CC)CC)cc1 (stereo unspecified) | - | - | - | - | -
